The values below come from PubChem BioAssay (Tox21).

Where “and” joins values, the source holds several entries; their conditions need not be identical. Equal entries are not always repeated. More than one record can exist for a structure, and the calls need not agree. Calls of active or inactive are those of the source. Unless noted, calls follow the shape of the dose curve; as a rule, active = well fitted curve in the direction sought with a large enough effect in the repeat runs; inconclusive = weak or mixed curves; inactive = no such curve, though single readings can be large; an effect the other way counts as inactive or inconclusive.

Assay [1] can be described thus: qHTS assay to test for compound auto fluorescence at 535 nm (green) in HEK293 cells (AID 720680). Also: potency is read from the fitted curve at half-maximal effect. For orientation: qHTS replaces the single test concentration by a dilution series.
A short description of assay [2]: qHTS assay to test for compound auto fluorescence at 460 nm (blue) in HEK293 cell free culture (AID 720681). The method, boiled down: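 Test compounds were pinned into cell-free culture medium (DMEM with 10% FBS) and fluorescence was read directly at Ex/Em 405/460 nm. Signals were expressed as fluorescence equivalents of triamterene, with DMSO vehicle as control.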

Assay [3] is described as follows: qHTS assay to test for compound auto fluorescence at 535 nm (green) in HEK293 cell free culture (AID 720682). Also: potency is read from the fitted curve at half-maximal effect. The method, boiled down:
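Using fluorescein as calibrant, autofluorescence was quantified at 485/535 nm in cell-free DMEM containing 10% FBS after pintool addition of compound or vehicle.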

Assay [4] in a line: qHTS assay to test for compound auto fluorescence at 590 nm (red) in HEK293 cell free culture (AID 720683). Also: potency is read from the fitted curve at half-maximal effect. The method, boiled down:
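Tox21 10K library compounds were pinned into cell-free DMEM with 10% FBS and fluorescence was read at excitation 540 nm. Activity is expressed as Rose Bengal sodium equivalency.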

Assay [5] can be described thus: qHTS assay to test for compound auto fluorescence at 590 nm (red) in HepG2 cell free culture (AID 720684). Also: potency is read from the fitted curve at half-maximal effect. The method, boiled down:
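Red fluorescence (540 nm excitation, 590 nm emission) was measured after compound transfer into cell-free MEM supplemented with 10% FBS. Values are equivalencies against Rose Bengal sodium.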

Assay [6] in a line: qHTS assay to test for compound auto fluorescence at 460 nm (blue) in HepG2 cell free culture (AID 720685). In a few lines: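 Compound (23 nL) or DMSO pinned into cell-free MEM with 10% FBS; blue fluorescence read at 405/460 nm excitation/emission, expressed as auto-fluorescence equivalency to triamterene.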
Assay [7] can be described thus: qHTS assay to test for compound auto fluorescence at 535 nm (green) in HepG2 cell free culture (AID 720686). Also: potency is read from the fitted curve at half-maximal effect.
Assay [8] in a line: qHTS assay to test for compound auto fluorescence at 460 nm (blue) in HepG2 cells (AID 720687). The method, boiled down:
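Cells (2,000/well in MEM with 10% FBS) attached overnight at 37 C, then were exposed to compound or DMSO for 1 hr at 37 C, 5% CO2. Fluorescence read at Ex/Em 405/460 nm, expressed as triamterene-equivalent signal.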

Assay [9] concerns the target Glucocorticoid receptor (Homo sapiens) (UniProt P04150). As to the kind of experiment: qHTS assay to identify small molecule agonists of the glucocorticoid receptor (GR) signaling pathway (AID 720691; active = well fitted activation curve with a large enough effect in the signal ratio in the repeat runs, not every such curve was filed as active; inconclusive = weak or mixed curves, or effect the other way; inactive = no such curve, though single readings can be large or run the other way; the % refers to the signal ratio; also: potency is read from the fitted curve at half-maximal effect). In a few lines:
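GR-bla HeLa cells carrying a GRE-driven beta-lactamase reporter, exposed to compounds for 18 h at 37 C. Reporter activation read as fluorescence after 2 h with LiveBLAzer B/G FRET substrate at room temperature.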

A short description of assay [10]: qHTS assay for identifying genotoxic compounds that show differential cytotoxicity against isogenic chicken DT40 cell lines with known DNA damage response pathways - wild type cell line (AID 743012). Also: nearly all actives have a fitted effect of over 60% in size. Also: potency is read from the fitted curve at half-maximal effect. The method, boiled down: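 Wild-type DT40 cells (300/well) exposed to compounds for 40 hours at 37 C/5% CO2. Viability read by CellTiter-Glo luminescence after 30 min at room temperature.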

Assay [11] in a line: qHTS assay for identifying genotoxic compounds that show differential cytotoxicity against isogenic chicken DT40 cell lines with known DNA damage response pathways - Rev3 mutant cell line (AID 743014). Also: nearly all actives have a fitted effect of over 55% in size. Also: potency is read from the fitted curve at half-maximal effect.
Assay [12] can be described thus: qHTS assay to identify small molecule antagonists of the androgen receptor (AR) signaling pathway using the MDA cell line - cell viability counter screen (AID 743041; also: nearly all actives have a fitted effect of over 45% in size). In a few lines:
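MDA-kb2 AR-luc human breast carcinoma cells (MMTV-luciferase, AR/GR responsive) were treated with compounds plus R1881 agonist for 16 h at 37 °C. Viability was read as CellTiter-Fluor fluorescence in the same wells as the reporter assay.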

The nature of assay [13]: qHTS assay to identify small molecule antagonists of the glucocorticoid receptor (GR) signaling pathway - cell viability counter screen (AID 720693). Also: nearly all actives have a fitted effect of over 55% in size.
Assay [14] is described as follows: qHTS assay to identify small molecule antagonists of the androgen receptor (AR) signaling pathway - cell viability counter screen (AID 743033; also: nearly all actives have a fitted effect of over 45% in size; also: potency is read from the fitted curve at half-maximal effect).
In assay [15] the target is Glucocorticoid receptor (Homo sapiens) (UniProt P04150). Briefly: qHTS assay to identify small molecule antagonists of the glucocorticoid receptor (GR) signaling pathway (AID 720692; active = well fitted inhibition curve with a large enough effect in the signal ratio in the repeat runs, not every such curve was filed as active; inconclusive = weak or mixed curves, or effect the other way; inactive = no such curve, though single readings can be large or run the other way; the % refers to the signal ratio; also: potency is read from the fitted curve at half-maximal effect). The method, boiled down:
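GR-bla HeLa cells carrying a GRE-driven beta-lactamase reporter received compound after 4 h plating, then dexamethasone (5 nM final). After 18 h at 37C, the FRET substrate was loaded for 2 h at room temperature and fluorescence read.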

Assay [16] can be described thus: qHTS assay for identifying genotoxic compounds that show differential cytotoxicity against isogenic chicken DT40 cell lines with known DNA damage response pathways - Rad54/Ku70 mutant cell line (AID 743015). Also: nearly all actives have a fitted effect of over 60% in size. Also: potency is read from the fitted curve at half-maximal effect.
% is scaled to controls: 0 for no effect and ±100 for the full control effect; tags tell the direction and shape of the fitted curve or compound fluorescence and quenching.

Chain of Glucocorticoid receptor (Homo sapiens) (P04150 whole entry, looked up): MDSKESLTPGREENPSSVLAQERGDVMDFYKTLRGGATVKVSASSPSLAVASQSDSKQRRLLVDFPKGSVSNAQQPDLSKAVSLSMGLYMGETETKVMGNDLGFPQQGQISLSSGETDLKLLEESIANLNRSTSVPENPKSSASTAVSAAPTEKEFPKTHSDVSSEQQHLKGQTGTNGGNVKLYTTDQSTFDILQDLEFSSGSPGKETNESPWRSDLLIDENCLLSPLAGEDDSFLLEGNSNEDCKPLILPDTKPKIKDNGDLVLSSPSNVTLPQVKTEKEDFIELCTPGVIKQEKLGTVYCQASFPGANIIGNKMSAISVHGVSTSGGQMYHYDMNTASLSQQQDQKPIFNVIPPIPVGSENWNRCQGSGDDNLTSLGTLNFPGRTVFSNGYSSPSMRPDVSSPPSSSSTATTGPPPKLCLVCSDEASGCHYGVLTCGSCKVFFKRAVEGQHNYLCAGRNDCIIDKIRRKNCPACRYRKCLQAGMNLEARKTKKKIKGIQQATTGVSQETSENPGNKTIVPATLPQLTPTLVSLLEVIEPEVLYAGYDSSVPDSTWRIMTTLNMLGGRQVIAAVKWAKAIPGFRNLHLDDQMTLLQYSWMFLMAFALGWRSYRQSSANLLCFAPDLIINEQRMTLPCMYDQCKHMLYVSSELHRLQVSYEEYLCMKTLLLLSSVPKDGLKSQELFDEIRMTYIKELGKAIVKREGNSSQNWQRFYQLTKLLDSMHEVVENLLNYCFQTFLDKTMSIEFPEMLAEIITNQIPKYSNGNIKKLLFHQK

On to `COc1ccc(-c2coc3cc(O)cc(O)c3c2=O)cc1`, for which the Potency entry in [1], in assay [2], in assay [3], in [4], in assay [5] and in [6] was “inactive” each time. Moreover, the Potency result in [7], in assay [8], in assay [9] and in assay [12] was “inactive” throughout. Further, the Potency in assay [10] was 54.5 µM (active); in assay [11], 27.3 µM (active).
For the molecule `NCCN`, the Potency entry in [1], in [2], in assay [3], in [4], in [5] and in assay [6] was “inactive” each time. Moreover, the Potency entry in assay [7], in assay [8], in assay [13], in [14] and in assay [12] was “inactive” each time.
As to `O=C(O)CCCCCCCCCCCC(=O)O`, the Potency entry in [1], in assay [2], in assay [3], in assay [4], in assay [5] and in assay [6] was “inactive” each time. Also, the Potency entry in assay [7], in [8], in assay [13], in assay [10], in assay [11] and in assay [14] was “inactive” throughout. In addition, the Potency result in assay [12] is “inactive”.
Regarding `COC(=O)c1ccc(C)cc1`, the Potency entry in assay [1], in assay [2], in assay [3], in [4], in assay [5] and in [6] was “inactive” in each case. Besides, the Potency entry in assay [7], in assay [8], in assay [9], in assay [15], in assay [13] and in [10] was “inactive” throughout. The Potency result in assay [11], in assay [14] and in assay [12] was “inactive” in each case.
In the case of `CCCCCCCC/C=C\CCCCCCCC(=O)O`, the Potency result in assay [1], in assay [2], in assay [3], in assay [4], in assay [5] and in assay [6] was “inactive” in each case. Also, the Potency result in assay [7], in assay [8], in assay [9], in [13], in assay [10] and in assay [11] was “inactive” in each case. The Potency result in assay [16], in assay [14] and in assay [12] was “inactive” in each case.
In the case of `C=CN1CCCC1=O`, the Potency entry in [1], in [2], in assay [3], in assay [4], in [5] and in assay [6] was “inactive” each time. For the same molecule, the Potency result in [7], in assay [8], in [13], in assay [10], in assay [11] and in assay [14] was “inactive” in each case. In addition, in assay [12], the Potency result is “inactive”.
Regarding `C=C[C@H]1CN2CC[C@H]1C[C@@H]2[C@@H](O)c1ccnc2ccc(OC)cc12`, the Potency entry in assay [1], in [2], in assay [3], in assay [4], in [5] and in assay [6] was “inactive” throughout. For the same molecule, the Potency entry in [7], in assay [8], in [13], in [14] and in assay [12] was “inactive” in each case. The Potency in assay [10] was 29.8 µM (active); in assay [11], 47.8 µM (active).
For `Nc1ccc(O)c(N)c1`, the Potency entry in assay [1], in [2], in assay [3], in [4], in [5] and in [6] was “inactive” each time. The Potency result in [7], in assay [8], in [9], in [13] and in [14] was “inactive” each time. Moreover, the Potency in assay [10] is 24.3 µM (active); in [11], “inactive and 27.3 µM (active)”; in [16], 27.3 µM (active).
For the molecule `Oc1ccc(C(c2ccc(O)cc2)C(Cl)(Cl)Cl)cc1`, the Potency result in [1], in [2], in assay [3], in [4], in assay [5] and in assay [6] was “inactive” throughout. In addition, the Potency result in assay [7], in assay [8] and in [12] was “inactive” in each case. For the same molecule, the Potency was 21.9 µM (active) in [15]; 24.3 µM (active) in [10]; 60.9 µM (active) and 48.6 µM (active) in assay [11]; 49 µM (active) in assay [14].
Turning to `CC/C(=C(/CC)c1ccc(O)cc1)c1ccc(O)cc1`, the Potency entry in assay [1], in [2], in assay [3], in assay [4], in assay [5] and in assay [6] was “inactive” in each case. The Potency result in [7], in [8] and in assay [12] was “inactive” in each case. Further, the Potency was 26.6 µM (active) and 30.4 µM (active) and 17.2 µM (active) in assay [10]; 29.8 µM (active) and 27.3 µM (active) in [11]; 26.6 µM (active) and 27.3 µM (active) in assay [16]; “inactive and 48.6 µM (active)” in assay [14].
Consider `CNC[C@H](O)c1ccc(O)c(O)c1`, for which the Potency result in [1], in assay [2], in assay [3], in assay [4], in assay [5] and in [6] was “inactive” each time. Also, the Potency result in assay [7], in assay [8], in assay [13], in assay [11], in assay [14] and in assay [12] was “inactive” in each case. In addition, the Potency in [10] is 29.8 µM (active).
On to `CC(=O)Oc1c(C)c(C)c2c(c1C)CC[C@@](C)(CCC[C@H](C)CCC[C@H](C)CCCC(C)C)O2`, for which the Potency entry in assay [1], in assay [2], in assay [3], in [4], in assay [5] and in assay [6] was “inactive” throughout. The Potency entry in [7], in assay [8], in assay [13], in assay [14] and in assay [12] was “inactive” each time.
Regarding `CC(=O)[C@@]1(O)CC[C@H]2[C@@H]3C[C@H](C)C4=CC(=O)C=C[C@]4(C)[C@@]3(F)[C@@H](O)C[C@@]21C`, the Potency entry in assay [1], in [2], in assay [3], in assay [4], in assay [5] and in assay [6] was “inactive” in each case. The Potency entry in assay [7], in [8], in assay [13], in assay [10], in [14] and in assay [12] was “inactive” each time. Moreover, the Potency in assay [9] is 12.9 nM [inconclusive] (active) and 3.5 nM (active); in [16] it was 43.3 µM (active).
As to `O=C(O)COCCN1CCN(C(c2ccccc2)c2ccc(Cl)cc2)CC1` (centres undefined), the Potency entry in assay [1], in assay [2], in assay [3], in assay [4], in assay [5] and in assay [6] was “inactive” each time. Besides, the Potency entry in assay [7], in assay [8], in [13], in assay [14] and in [12] was “inactive” throughout.
Take `O=C1OC2(c3ccccc31)c1cc(I)c(O)c(I)c1Oc1c2cc(I)c(O)c1I`: the Potency is 10 µM [fluorescent] (active) and 14.1 µM [fluorescent] (active) and 17.8 µM [fluorescent] (active) in assay [1]; 12.6 µM [fluorescent] (active) and 8.91 µM [fluorescent] (active) and 15.8 µM [fluorescent] (active) in [3]; 11.2 µM [fluorescent] (active) and 17.8 µM [fluorescent] (active) in assay [4]; 11.2 µM [fluorescent] (active) and 17.8 µM [fluorescent] (active) and 15.8 µM [fluorescent] (active) in assay [5]; 11.2 µM [fluorescent] (active) [middle of 4 runs] in assay [7]; “inactive and 9.33 µM (active)” in assay [10]. In addition, the Potency in assay [11] was 27.6 µM (active) and 11.7 µM (active); in assay [16], 17.4 µM (active) and 10.5 µM (active). The Potency entry in assay [2], in assay [6], in assay [8], in assay [13] and in assay [14] was “inactive” throughout.
